Experimental data as given in the supplement of paper PMC10849652.
Targets with a hit are over-represented here; the source holds about 8,800 in all. About 0.5% of all pairs of compound and target were hits.

Compound: Cc1cn(-c2cc(NC(=O)c3ccc(C)c(Nc4nccc(-c5cccnc5)n4)c3)cc(C(F)(F)F)c2)cn1 [nilotinib]
Assay: log2 fold change, soluble protein after heating vs DMSO (PISA); higher = thermal stabilisation; K562 lysate, 10 uM; active = over 0.2 and 3.5 SD of the protein, either way, in both replicates (recomputed)
In short: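 Dounce homogenisation of K562 pellets in PBS pH 7.4 with 1 mM MgCl2 produced a crude extract, used at 1 mg/mL protein. Exposure to 10 μM compound lasted 30 min, and aliquots were then heated for 3 min across 48°C-58°C, pooled and brought to 0.5% NP-40 at 4°C. The supernatant after 21,000xg for 90 min was quantified by TMTpro 16plex LC-MS/MS with channel sums equalised. Duplicate values are given as log-two fold change in thermal stability relative to solvent controls.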

UniProt Q9HBL8, sequence (Q9HBL8 whole entry, looked up): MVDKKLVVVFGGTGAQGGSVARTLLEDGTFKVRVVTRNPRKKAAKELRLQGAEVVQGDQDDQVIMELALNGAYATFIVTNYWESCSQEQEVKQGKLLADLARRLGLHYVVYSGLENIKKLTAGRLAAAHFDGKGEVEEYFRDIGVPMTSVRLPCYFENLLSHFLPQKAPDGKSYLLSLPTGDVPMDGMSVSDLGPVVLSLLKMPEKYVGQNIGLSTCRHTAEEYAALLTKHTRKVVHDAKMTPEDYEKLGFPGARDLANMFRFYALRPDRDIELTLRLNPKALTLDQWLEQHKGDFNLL
UniProt Q9NX02, sequence (Q9NX02 whole entry, looked up): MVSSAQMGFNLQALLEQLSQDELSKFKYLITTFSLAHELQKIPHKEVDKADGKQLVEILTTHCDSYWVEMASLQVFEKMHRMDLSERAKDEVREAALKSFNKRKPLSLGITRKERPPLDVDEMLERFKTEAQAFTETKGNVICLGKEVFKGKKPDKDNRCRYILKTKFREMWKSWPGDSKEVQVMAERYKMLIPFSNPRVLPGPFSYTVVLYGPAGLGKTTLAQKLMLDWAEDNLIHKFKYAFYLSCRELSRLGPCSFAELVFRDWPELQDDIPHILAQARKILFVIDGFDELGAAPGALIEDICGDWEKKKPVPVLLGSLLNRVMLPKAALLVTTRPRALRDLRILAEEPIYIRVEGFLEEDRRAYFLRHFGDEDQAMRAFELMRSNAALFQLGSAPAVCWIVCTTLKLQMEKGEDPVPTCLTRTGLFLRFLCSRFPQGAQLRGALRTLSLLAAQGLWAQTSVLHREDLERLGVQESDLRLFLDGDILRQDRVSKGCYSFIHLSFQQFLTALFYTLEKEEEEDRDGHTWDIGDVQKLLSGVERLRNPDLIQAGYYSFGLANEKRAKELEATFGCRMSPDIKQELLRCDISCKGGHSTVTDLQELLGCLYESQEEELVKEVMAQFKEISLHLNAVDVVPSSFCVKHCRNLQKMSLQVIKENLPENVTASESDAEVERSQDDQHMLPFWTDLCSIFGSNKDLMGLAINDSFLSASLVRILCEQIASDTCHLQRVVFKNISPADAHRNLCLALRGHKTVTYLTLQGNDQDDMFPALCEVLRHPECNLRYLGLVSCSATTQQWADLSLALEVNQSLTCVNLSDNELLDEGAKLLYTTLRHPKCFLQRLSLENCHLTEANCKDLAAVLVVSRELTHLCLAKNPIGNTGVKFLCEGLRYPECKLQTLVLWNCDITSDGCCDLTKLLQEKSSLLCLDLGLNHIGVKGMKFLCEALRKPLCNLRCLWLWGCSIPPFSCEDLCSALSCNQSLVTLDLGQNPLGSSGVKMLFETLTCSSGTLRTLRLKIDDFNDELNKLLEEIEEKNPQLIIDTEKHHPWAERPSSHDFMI
UniProt O95644, sequence (O95644 whole entry, looked up): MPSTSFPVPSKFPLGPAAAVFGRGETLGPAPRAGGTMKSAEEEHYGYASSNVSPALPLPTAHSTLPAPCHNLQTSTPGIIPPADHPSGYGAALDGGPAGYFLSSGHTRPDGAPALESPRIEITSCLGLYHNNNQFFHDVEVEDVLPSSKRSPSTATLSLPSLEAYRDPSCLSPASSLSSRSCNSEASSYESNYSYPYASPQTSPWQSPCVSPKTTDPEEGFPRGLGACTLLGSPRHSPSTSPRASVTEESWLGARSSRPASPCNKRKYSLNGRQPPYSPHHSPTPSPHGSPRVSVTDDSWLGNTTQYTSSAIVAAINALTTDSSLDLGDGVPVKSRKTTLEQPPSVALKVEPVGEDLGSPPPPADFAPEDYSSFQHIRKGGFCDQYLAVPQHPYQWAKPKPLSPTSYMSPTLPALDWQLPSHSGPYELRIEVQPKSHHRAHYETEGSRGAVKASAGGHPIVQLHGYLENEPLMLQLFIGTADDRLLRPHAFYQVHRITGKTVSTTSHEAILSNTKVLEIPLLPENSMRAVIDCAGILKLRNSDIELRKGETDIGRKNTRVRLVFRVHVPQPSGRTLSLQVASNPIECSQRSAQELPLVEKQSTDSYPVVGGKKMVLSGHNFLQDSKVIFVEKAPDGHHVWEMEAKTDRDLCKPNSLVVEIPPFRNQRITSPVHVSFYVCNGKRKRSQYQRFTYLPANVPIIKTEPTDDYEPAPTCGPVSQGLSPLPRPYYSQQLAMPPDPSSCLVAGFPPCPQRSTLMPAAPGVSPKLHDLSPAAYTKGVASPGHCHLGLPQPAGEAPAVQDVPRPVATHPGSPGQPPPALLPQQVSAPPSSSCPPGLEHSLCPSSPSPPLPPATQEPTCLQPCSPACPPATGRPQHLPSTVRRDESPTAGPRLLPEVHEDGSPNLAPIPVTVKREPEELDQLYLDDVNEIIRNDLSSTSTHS
UniProt Q96NT1, sequence (Q96NT1 whole entry, looked up): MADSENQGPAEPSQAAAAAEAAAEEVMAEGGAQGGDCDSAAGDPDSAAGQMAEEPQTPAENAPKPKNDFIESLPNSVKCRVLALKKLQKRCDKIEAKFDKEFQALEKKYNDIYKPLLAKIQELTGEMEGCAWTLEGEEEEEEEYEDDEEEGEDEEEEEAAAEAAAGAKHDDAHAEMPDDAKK
UniProt Q8TDX7, sequence (Q8TDX7 whole entry, looked up): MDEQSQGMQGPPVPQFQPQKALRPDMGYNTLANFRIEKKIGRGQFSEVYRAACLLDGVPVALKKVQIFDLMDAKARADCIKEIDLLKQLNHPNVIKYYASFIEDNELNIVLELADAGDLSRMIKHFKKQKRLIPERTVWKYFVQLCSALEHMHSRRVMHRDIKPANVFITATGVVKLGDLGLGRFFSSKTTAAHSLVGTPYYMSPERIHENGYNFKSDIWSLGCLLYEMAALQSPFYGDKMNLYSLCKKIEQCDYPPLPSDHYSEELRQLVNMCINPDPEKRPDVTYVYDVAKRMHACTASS
UniProt Q15021, sequence (Q15021 whole entry, looked up): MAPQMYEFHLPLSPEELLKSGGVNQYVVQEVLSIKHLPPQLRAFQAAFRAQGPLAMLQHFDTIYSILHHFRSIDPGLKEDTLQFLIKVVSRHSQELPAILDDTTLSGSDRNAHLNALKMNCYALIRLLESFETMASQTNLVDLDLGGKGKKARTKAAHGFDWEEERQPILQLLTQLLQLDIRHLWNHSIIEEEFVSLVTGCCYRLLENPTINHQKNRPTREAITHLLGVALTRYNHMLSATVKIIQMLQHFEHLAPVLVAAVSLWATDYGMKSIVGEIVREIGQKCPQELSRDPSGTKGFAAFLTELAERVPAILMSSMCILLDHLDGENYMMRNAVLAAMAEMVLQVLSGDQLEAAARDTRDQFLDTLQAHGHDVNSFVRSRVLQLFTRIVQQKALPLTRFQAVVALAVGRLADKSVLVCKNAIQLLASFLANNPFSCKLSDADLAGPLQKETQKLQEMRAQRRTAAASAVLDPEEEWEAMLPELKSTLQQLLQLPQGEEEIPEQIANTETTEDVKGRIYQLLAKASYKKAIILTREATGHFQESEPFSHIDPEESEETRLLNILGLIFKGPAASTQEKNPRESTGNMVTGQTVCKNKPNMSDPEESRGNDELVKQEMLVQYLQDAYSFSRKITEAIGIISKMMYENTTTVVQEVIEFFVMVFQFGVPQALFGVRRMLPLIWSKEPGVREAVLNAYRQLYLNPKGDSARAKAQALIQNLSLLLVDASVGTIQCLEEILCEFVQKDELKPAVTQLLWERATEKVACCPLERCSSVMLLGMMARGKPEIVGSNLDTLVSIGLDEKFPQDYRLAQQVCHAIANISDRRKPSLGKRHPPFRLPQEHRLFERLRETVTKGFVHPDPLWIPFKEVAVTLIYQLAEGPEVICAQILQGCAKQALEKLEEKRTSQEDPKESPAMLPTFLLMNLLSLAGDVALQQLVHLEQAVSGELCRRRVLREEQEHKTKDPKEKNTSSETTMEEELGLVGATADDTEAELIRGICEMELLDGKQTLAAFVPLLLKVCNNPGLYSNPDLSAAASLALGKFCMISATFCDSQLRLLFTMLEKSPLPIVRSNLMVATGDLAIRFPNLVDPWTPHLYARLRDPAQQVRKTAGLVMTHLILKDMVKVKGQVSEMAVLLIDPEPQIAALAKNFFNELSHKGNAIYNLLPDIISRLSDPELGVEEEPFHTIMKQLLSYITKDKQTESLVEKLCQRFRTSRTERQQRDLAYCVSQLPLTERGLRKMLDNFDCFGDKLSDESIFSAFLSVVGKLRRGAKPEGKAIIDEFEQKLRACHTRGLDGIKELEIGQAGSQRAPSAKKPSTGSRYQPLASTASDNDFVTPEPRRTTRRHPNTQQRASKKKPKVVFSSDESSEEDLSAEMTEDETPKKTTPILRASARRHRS
UniProt Q9Y6C9, sequence (Q9Y6C9 whole entry, looked up): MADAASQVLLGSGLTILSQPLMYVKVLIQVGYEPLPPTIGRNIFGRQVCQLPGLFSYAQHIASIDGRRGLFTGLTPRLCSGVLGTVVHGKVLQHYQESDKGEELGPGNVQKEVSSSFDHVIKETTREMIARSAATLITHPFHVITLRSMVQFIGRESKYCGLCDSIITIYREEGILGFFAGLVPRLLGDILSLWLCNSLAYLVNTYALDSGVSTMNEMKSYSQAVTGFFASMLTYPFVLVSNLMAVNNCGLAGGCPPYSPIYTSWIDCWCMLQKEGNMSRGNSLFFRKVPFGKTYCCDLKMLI
UniProt Q9NPF4, sequence (Q9NPF4 whole entry, looked up): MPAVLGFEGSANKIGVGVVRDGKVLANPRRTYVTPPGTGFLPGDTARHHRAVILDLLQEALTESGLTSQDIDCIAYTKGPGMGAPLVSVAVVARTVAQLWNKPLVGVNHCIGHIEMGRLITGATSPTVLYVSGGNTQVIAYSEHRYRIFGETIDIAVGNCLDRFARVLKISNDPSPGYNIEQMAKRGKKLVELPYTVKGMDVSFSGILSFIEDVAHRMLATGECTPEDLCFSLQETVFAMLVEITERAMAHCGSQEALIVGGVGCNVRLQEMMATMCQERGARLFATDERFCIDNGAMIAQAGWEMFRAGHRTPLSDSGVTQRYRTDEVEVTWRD
UniProt Q9BRA0, sequence (Q9BRA0 whole entry, looked up): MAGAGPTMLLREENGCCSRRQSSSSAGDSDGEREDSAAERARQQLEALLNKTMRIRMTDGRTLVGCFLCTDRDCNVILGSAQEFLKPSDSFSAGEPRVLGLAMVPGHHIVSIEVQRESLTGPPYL

log2 fold change, inactive:
NTPCR (UniProt Q9BSD7) 0.019
MTHFD1L (UniProt B7ZM99) -0.017
NOA1 (UniProt Q8NC60) -0.041
NT5DC2 isoform 2 (UniProt Q9H857) 0.025
OTUD7B (UniProt Q6GQQ9) -0.017
NADK2 (UniProt Q4G0N4) 0.022
NTMT1 (UniProt Q9BV86) -0.033
OSGEP (UniProt Q9NPF4) -0.005
NDUFA4 (UniProt O00483) 0.062
NUB1 (UniProt Q9Y5A7) -0.021
NFATC2 (UniProt Q13469) -0.001
ORC2 (UniProt Q13416) 0
NELFCD (UniProt Q8IXH7) -0.024
NMRAL1 (UniProt Q9HBL8) -0.017
PAIP2 (UniProt Q9BPZ3) 0.136
NCAPD2 (UniProt Q15021) 0.006
NEDD8 (UniProt Q15843) 0.004
NFIC (UniProt P08651) -0.058
NELFA (UniProt Q9H3P2) -0.018
NLRP2 (UniProt Q9NX02) -0.002
OSBPL6 isoform 5 (UniProt Q9BZF3) 0.281
MTCH2 (UniProt Q9Y6C9) 0.044
NAA38 isoform 2 (UniProt Q9BRA0) -0.024
NAP1L5 (UniProt Q96NT1) -0.008
MT-ND1 (UniProt P03886) -0.054
NFATC2IP (UniProt Q8NCF5) 0.027
MYCBP (UniProt Q99417) -0.034
NIT2 (UniProt Q9NQR4) -0.011
NEBL (UniProt O76041) -0.024
NFKBIB (UniProt Q15653) -0.004
NEK7 (UniProt Q8TDX7) 0.003
NCOR1 (UniProt O75376) 0.006
ORC3 isoform 2 (UniProt Q9UBD5) -0.014
NCK1 (UniProt P16333) -0.071
NFATC1 (UniProt O95644) -0.048
